Data as given in PubChem BioAssay (EPA / NIEHS).
Results filed as inconclusive are left out. Active and inactive are the calls of the source. Rule for the calls: active = hit-call score of the fitted dose curve at least 0.9, where 1 is the maximum; inconclusive = response in the unintended direction; inactive = score below 0.9.

target: human RAR-related Orphan Receptor beta (RORb), RORB (gene 6096) (UniProt Q92753); assay: ATG_RORb_TRANS: Attagene TRANS-FACTORIAL HepG2 Assay for human RAR-related Orphan Receptor beta (RORb) (AID 2283010)
Experimental: ATG_TRANS is a cell-based, multiplexed-readout assay that uses HepG2, a human liver cell line, with measurements taken at 24 hours after chemical dosing in a 24-well plate.ATG_RORb_TRANS is one of 30 assay component(s) measured or calculated from the ATG_TRANS assay. It is designed to make measurements of mRNA induction, a form of inducible reporter, as detected with fluorescence intensity signals by Reverse transcription polymerase chain reaction (RT-PCR) and Capillary electrophoresis technology.Data from the assay component ATG_RORb_TRANS was analyzed into 1 assay endpoint. This assay endpoint, ATG_RORb_TRANS, was analyzed in the positive analysis fitting direction relative to DMSO as the negative control and baseline of activity. Using a type of inducible reporter, measures of mRNA for gain-of-signal activity can be used to understand the reporter gene at the transcription factor-level as they relate to the gene RORB. Furthermore, this assay endpoint can be referred to as a primary readout, because this assay has produced multiple assay endpoints where this one serves a reporter gene function. To generalize the intended target to other relatable targets, this assay endpoint is annotated to the nuclear receptor intended target family, where the subfamily is orphan.
Human liver HepG2 cells are transiently transfected with multiple reporter transcription units (MRTUs) in 6-well plates using FuGene 6 reagent (Roche; 3 ml FuGene/1 mg DNA). The MRTU constructs are regulated by a cis-regulating element (promoter). […] A major difference between the CIS and TRANS system is that in CIS activities of endogenous TFs are measured, whereas the TRANS assay evaluates changes in activities of exogenous, chimeric NR-Gal4 proteins. […] At the end of 24 hour incubation, total RNA was isolated using TriZol reagent (Invitrogen). The isolated RNA is then reverse-transcribed using oligo(dT) primer and Mo-MLV reverse transcriptase (Invitrogen) with DNAse I (Ambion) treatment for 30 min. The one-tenth of the produced cDNA was amplified by PCR using Taq DNA polymerase (Invitrogen) and two reporter sequence-specific primers. The PCR products were fluorescently labeled by primer extension with 6-arboxyfluorescein (6-FAM) 5'-labeled reporter sequence-specific primer (2 min at 95 C, 20 s at 68 C and 10 min at 72 C) and these products were digested with 5U of HpaI (New England Biolabs) for 2h at 37 C. The fragments were purified using Qiaquick PCR columns (Qiagen), analyzed on an ABI 3130xL genetic analyzer (Applied Biosystems) with peak positions identified by using a set of X-rhodamine (ROX)-labeled MapMarker1000 molecular weight standards (BioVentures). The raw capillary electrophoresis data was processed using Attagraph software (Attagene).

Chain of human RAR-related Orphan Receptor beta (RORb), RORB (gene 6096) (Q92753 whole entry, looked up): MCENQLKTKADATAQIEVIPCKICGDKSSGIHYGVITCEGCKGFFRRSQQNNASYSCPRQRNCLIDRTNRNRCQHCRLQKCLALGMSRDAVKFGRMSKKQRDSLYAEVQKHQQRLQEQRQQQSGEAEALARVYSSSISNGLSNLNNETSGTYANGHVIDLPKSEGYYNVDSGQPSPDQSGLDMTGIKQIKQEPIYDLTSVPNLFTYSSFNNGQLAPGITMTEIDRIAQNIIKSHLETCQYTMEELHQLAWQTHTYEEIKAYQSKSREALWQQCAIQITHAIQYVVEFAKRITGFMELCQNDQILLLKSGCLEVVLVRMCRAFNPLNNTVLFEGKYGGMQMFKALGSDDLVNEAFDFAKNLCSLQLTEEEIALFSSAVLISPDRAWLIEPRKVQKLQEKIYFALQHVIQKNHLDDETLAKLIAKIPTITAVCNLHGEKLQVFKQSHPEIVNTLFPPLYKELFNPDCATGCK

outcome, inactive:
C#CC(C)N(C)C(=O)Nc1ccc(Cl)cc1 (stereo not given)
CCC(=O)OCCOc1ccccc1
O=C(O)CCCCCCCCCCCC(=O)O
Nc1ccc2cc(S(=O)(=O)O)cc(O)c2c1N=Nc1ccccc1C(F)(F)F
C=CCCCCCCCCCC
CS(=O)(=O)c1ccc(Cl)cc1
c1ccc2[nH]cnc2c1
CC(C)(N=C=O)c1cccc(C(C)(C)N=C=O)c1
CC1=CC[C@@]23C[C@@H]1C(C)(C)[C@@H]2CC[C@H]3C
Clc1cc(Cl)c(-c2c(Cl)c(Cl)cc(Cl)c2Cl)cc1Cl
CN(C)CCOC(C)(c1ccccc1)c1ccccn1 (stereo not given)
CC(C)CC(C)CC(O)CC(C)C (stereo not given)
CSCCC=O
O=C(CS)OCCOC(=O)CS
Cc1occc(=O)c1OC(=O)C(C)C
CCCC(O)C(O)CO (stereo not given)
CCCC(C)=O
O=C(O)c1ccc(O)cc1
CCOCCOCCOCC
CCCCCCCCC=CCCCCCCCC1=NCCN1CCO
Nc1ccc(NCCO)c([N+](=O)[O-])c1
COc1ccc(N=Nc2cc(C)c(N=Nc3ccc(S(=O)(=O)O)cc3)cc2OC)cc1
c1ccc2cc(Nc3ccc(Nc4ccc5ccccc5c4)cc3)ccc2c1
O=CCc1ccccc1
O=P(O)(O)O
CCC(=O)O[C@@H]1C[C@H]2CC[C@]1(C)C2(C)C
Cc1c(C2(c3cc(Br)c(O)c(Br)c3C)OS(=O)(=O)c3ccccc32)cc(Br)c(O)c1Br
CC(C)C[C@H](NC(=O)OCC1c2ccccc2-c2ccccc21)C(=O)O
C1CCOC1
[O-]n1ccccc1=S.[O-]n1ccccc1=S.[Zn+2]
O=C(O)c1cc(C(=O)O)cc([N+](=O)[O-])c1
O=C1OC[C@H](Cc2cccc(O)c2)[C@H]1Cc1cccc(O)c1
Cc1ccc(-c2ccccc2)cc1
CCC1CCCCC1
CN(C)C(=S)SC(=S)N(C)C
COc1ccccc1[N+](=O)[O-]
CC1(C)CCC[C@]2(C)[C@H]3CCO[C@]3(C)CC[C@@H]12
Cc1ccc2c(c1)C(=O)OC2=O
ON=C1CCCCC1
C[Si]1(C)O[Si](C)(C)O[Si](C)(C)O1
